# Test results from PubChem BioAssay AID1016 (Sanford-Burnham Center for Chemical Genomics, 2008).
# Screen size: about 200,000 compounds; about 330 (0.17%) were called active. For the sample, actives were picked, then their nearest neighbours and some compounds at random. A number with no mark means an inactive call.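 Rule for the calls: active = activation factor of 2 or more at 20 µM, a signal rise over negative controls twice the positive control's; inactive = the rest.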
# System: alkaline phosphatase, intestinal [Bos taurus]
# Assay: bovine intestinal alkaline phosphatase activators, primary screen, biochemical, bovine IAP, CDP-star luminescence (AID 1016)
# Details: purified bovine IAP, 30 min, at 20 µM, hits give high values, fold of DMSO-control signal, blank-subtracted
row,Compound,activation factor
1,Cc1cc(/C=C2/C(=N)N3C(=NC2=O)SN=C3S(C)(=O)=O)c(C)n1-c1ccccc1,1.1
2,CN(C)S(=O)(=O)c1cccc(NC(=O)COC(=O)C2(c3ccccc3F)CCCC2)c1,1.1
3,O=C1Nc2ccc([N+](=O)[O-])cc2C1=Nc1cccc(CO)c1,0.9
4,[O-][n+]1c2c(nn1-c1ccc(Cl)c(Cl)c1)-c1nonc1CC2,1.1
5,CCn1c(SCC(=O)Nc2ccc3c(c2)OCCO3)nc2c(c1=O)SC(C)C2 (configuration not stated),1
6,COCc1c(N)c(C)nc(Cl)c1C#N,1.1
7,CN(c1ccc(OCC(=O)OCC(=O)Nc2cccc([N+](=O)[O-])c2)cc1)S(=O)(=O)c1ccc(F)cc1,0.8
8,Cc1ccc(S(=O)(=O)N2CCN(CC(=O)N/N=C/c3cc([N+](=O)[O-])ccc3Cl)CC2)cc1,0.5
9,O=C(Nc1cc(S(=O)(=O)N2CCOCC2)ccc1Cl)c1cc(=O)c2ccccc2o1,1.3
10,Cc1cc(Br)ccc1SCC(=O)OCC(=O)NCc1ccc2c(c1)OCO2,0.8
11,O=C(C1CCN(S(=O)(=O)c2ccc(Br)s2)CC1)N1CCN(C2CCCCC2)CC1,1.2
12,CCOC(=O)Cn1c(-c2cccnc2Cl)nc2ccccc21,1
13,O=C1C2C3C=CC(C3)C2C(=O)N1c1ccc(-c2nc3ccccc3c(=O)o2)cc1 (configuration not stated),1.1
14,CCc1cc(-c2n[nH]c(=S)n2CC(C)C)cs1,1
15,O=C(O)CSCC(=O)Nc1cccc(C(F)(F)F)c1,0.9
16,Cc1ccc(NC(=O)c2csc3c2CCCC3)cc1,0.9
17,Oc1c(C(c2ccccn2)N2CCOCC2)ccc2cccnc12 (configuration not stated),2 (active)
18,CCc1ccc(C2C(C#N)=C(N)N(N3CCOCC3)C3=C2C(=O)CC(C)(C)C3)s1 (configuration not stated),1
19,Cc1cccc(C)c1NC(=O)C1CCCN1C(=O)OC(C)(C)C (configuration not stated),0.8
20,COc1ccc(OC)c(NC(=S)N2CCc3ccccc3C2)c1,1
21,CCCN(CCC)CCCNC(=O)CNC(=O)c1nn(-c2ccc(OC)cc2)c(=O)c2ccccc12,1.1
22,CC(NC(=O)c1ccc(N2CCNCC2)c([N+](=O)[O-])c1)C12CC3CC(CC(C3)C1)C2 (configuration not stated),1.1
23,O=C(N/N=C/c1cccc([N+](=O)[O-])c1)C1CC(=O)N(c2ccc(Br)cc2)C1 (configuration not stated),0.7
24,Cc1cccc(-n2cnc(C(=O)NNC(=S)Nc3ccccc3)c2)n1,1.6
25,Cc1ccccc1C1=NC(C(F)(F)F)(C(F)(F)F)c2c(n(-c3ccc(F)cc3)c(=O)[nH]c2=O)N1,0.9

row,Compound,activation factor
1,COc1ccc(CCNc2cc(C)nc3c(-c4ccc(Cl)cc4)c(C)nn23)cc1OC,0.9
2,COc1ccc(-n2c(C)cc(C(=O)CN3C(=O)NC4(CCc5ccccc54)C3=O)c2C)cc1 (configuration not stated),1
3,COc1cccc(N(Cc2nnc3n2CCCCC3)C(=O)Nc2ccccc2F)c1,1.1
4,COCCn1c(=NC(=O)c2ccccc2[N+](=O)[O-])sc2cc(S(C)(=O)=O)ccc21,1.2
5,CCOCCn1c(C(C)C)nc2ccccc21,0.9
6,Clc1cccc(CN2COc3c(cc(Cl)c4cccnc34)C2)c1,0.8
7,Cc1cc(C)c(NC(=S)N2CCCC2C(=O)O)c(C)c1 (configuration not stated),0.7
8,Cc1ccc([N+](=O)[O-])c(OCCCNCC(C)O)c1 (configuration not stated),1
9,CCOC(=O)NN1C(=O)c2ccccc2NC1c1ccccc1O (configuration not stated),1
10,CC1(C)Cc2cccc(OCC(=O)N3CCN(c4ccc([N+](=O)[O-])cc4)CC3)c2O1,0.9
11,O=[N+]([O-])c1ccc2c(c1)C(N1CCOCC1)/C(=C/C1(O)CCCCC1)O2 (configuration not stated),1.1
12,O=C(CCCn1c(=O)c2sccc2n(CC(=O)NCC2CCCO2)c1=O)NCc1ccco1 (configuration not stated),1
13,CN(c1ccccc1)S(=O)(=O)c1cccc(NC(=O)Cc2c(F)cccc2Cl)c1,0.9
14,Cc1ccc(Sc2ccncc2S(N)(=O)=O)cc1,0.5
15,Cc1ccccc1C(OCCN(C)C)C1CCCCC1 (configuration not stated),1.1
16,O=C(CN1CCOCC1)Nc1c(Cl)cc(Cl)cc1Cl,1
17,COc1ccc(/C=N/NC(=O)CNC(=O)c2ccc(S(=O)(=O)N3CCCC3)cc2)c(OC)c1,1.1
18,CCCCCCCCc1c(O)nc(-n2[nH]c(C)c(CCO)c2=O)[nH]c1=O,1.2
19,COc1ccc(C2SCCN2S(=O)(=O)c2ccccc2)cc1OC (configuration not stated),1
20,COc1ccc(CC(=O)Nc2ccc3c(c2)CCC3)cc1S(=O)(=O)N1CCOCC1,1
21,C/C(=C\c1ccco1)CN1CCC(N2CCC(C(=O)N3CCOCC3)CC2)CC1,1.1
22,CCCCC(CC)CNC(=O)C(=O)C1C(=O)Nc2ccccc21 (configuration not stated),0.9
23,Cc1ccc(S(=O)(=O)Nc2nc(N)n(-c3ccccc3)n2)cc1,1.2
24,Clc1ccc(-c2nc3ccccn3c2CN2CCSCC2)cc1,1
25,CN(C)S(=O)(=O)Oc1ccccc1C(=O)Nc1ccccc1Cl,0.9

row,Compound,activation factor
1,Cc1csc(SCC(=O)Nc2sccc2C#N)n1,1.2
2,CN(CCc1ccccn1)C(=O)CCC1CCCN(Cc2ccccc2OC(F)F)C1 (configuration not stated),1.1
3,S=C(NCc1cccnc1)Nc1ccc(Cl)cc1Cl,0.9
4,CCCOc1ccc(Cn2ccnc2)cc1[N+](=O)[O-],0.2
5,COc1ccc(CCNC(=O)CSc2nnc3ccc(-c4ccncc4)nn23)cc1,1.1
6,N#Cc1c(-c2ccc(Cl)cc2)c2c([nH]c1=S)CCCC2,0.8
7,CCN(CC(=O)NC(=O)NCc1ccccc1)Cc1nc2ccccc2c(=O)[nH]1,1.5
8,O=C(COc1ccc(-c2ccccc2)cc1)NN=C1CCCC1,1
9,Cc1nc2sc(C(c3ccco3)N3CCOCC3)c(O)n2n1 (configuration not stated),0.9
10,COc1cc(NC(=S)NCc2ccc(S(N)(=O)=O)cc2)cc(OC)c1,1
11,COc1cc(OC)c(-n2cc(-c3ccc(Cl)cc3)[nH]c2=O)cc1Cl,1
12,COc1ccc(-c2nc(N)sc2C2(O)C(=O)Nc3c(Br)cc(F)cc32)cc1OC (configuration not stated),1
13,N#C/C(=C/c1cccc([N+](=O)[O-])c1)c1nnc2n1CCCCC2,0.5
14,COc1ccccc1N1CCN(c2ccc([N+](=O)[O-])nc2)CC1,1
15,CC(=O)c1cccc(NC(=O)[C@@H](NC(N)=O)C(C)C)c1,0.9
16,O=C(O)c1n[nH]nc1-c1ccccc1,0.9
17,CC(=O)Nc1ccccc1OC(=O)N1CCOCC1,0.9
18,CCN(CC(=O)Nc1ccc(Cl)c(S(=O)(=O)N(C)C)c1)Cc1nc2ccccc2c(=O)[nH]1,2.1 (active)
19,CCCNC(=S)N1CCCC(c2nc3ccccc3[nH]2)C1 (configuration not stated),1.1
20,CCc1ccc(Nc2nnc(SCC(=O)c3ccc4c(c3)NC(=O)CO4)s2)cc1,1.2
21,CCOC(=O)Cn1c2c(c(-c3ccccc3OC)cc1=O)CCCC2,2.1 (active)
22,C[C@@H](O)c1nc2ccccc2n1N,0.9
23,Cc1ccsc1/C=N/n1c(=S)[nH]nc(C)c1=O,0.9
24,C=CCc1cccc2cc(C(=O)NC3CCCC3)c(=O)oc12,0.9
25,CC1=CC=CC2=N/C(=N\S(=O)(=O)c3ccc(F)cc3F)c3ccccc3CN12,0.9

row,Compound,activation factor
1,Cc1ccc(S(=O)(=O)/N=C(/Nc2ccc3[nH]c(=O)[nH]c3c2)c2ccccc2)cc1,0.9
2,COc1cc(C(O)c2nc3ccccc3n2C)cc(OC)c1OC (configuration not stated),1
3,COc1ccc(F)c(-c2nc(CN3CCC(c4ccccc4)CC3)c(C)o2)c1,1.1
4,CCNS(=O)(=O)c1ccc(NC(=O)Nc2cccc(C(F)(F)F)c2)cc1,0.6
5,CC(C)C(C)(C#N)NC(=O)CSc1nncn1-c1ccccc1 (configuration not stated),1
6,Cc1ccc(S(=O)(=O)N(C)C)cc1NC(=O)/C=C/c1cccs1,0.9
7,O=C(NCc1ccccc1Cl)C1CCN(S(=O)(=O)N2CCOCC2)CC1,1
8,CCCn1c(C(Cc2ccccc2)NC(=O)COC)nc2ccccc21 (configuration not stated),0.9
9,O=C(Nc1ccc2c(c1)C(=O)OC2)Nc1cccc2ccccc12,1.1
10,CC(=O)NCCC(=O)Nc1cc(S(=O)(=O)N2CCOCC2)ccc1N1CCOCC1,1
11,C1=C(CCNc2ncnc3c2cnn3-c2ccccc2)CCCC1,0.9
12,CC(=O)N/C(=C/c1ccc(OC(F)F)cc1)C(=O)O,1
13,NS(=O)(=O)c1ccc(NC(=O)COC(=O)C2(c3ccc(F)cc3)CCCC2)cc1,2.7 (active)
14,CN(C)c1ccc(NC(=O)CSc2n[nH]c(-c3ccco3)n2)cc1,1
15,COc1ccccc1NC1=NC2(CCCC2)N=C(N)N1,0.9
16,O=[N+]([O-])c1cc(S(=O)(=O)Nc2cccc(Cl)c2)ccc1N=Nc1c(O)[nH]c2ccccc12,0.8
17,O=C(COC(=O)c1ccco1)NCc1ccc(Cl)cc1,1
18,O=C(O)c1ccc2c3c(cccc13)C(=O)N(OS(=O)(=O)c1ccccc1)C2=O,1.3
19,O=C(NCc1cccs1)c1ccc(Br)o1,1
20,C=CCC(CC=C)(C(N)=O)c1ccccc1,1
21,C/C(CC(=O)Nc1cccc(C(F)(F)F)c1)=N\NC(=O)C(=O)NCC(C)C,1.3
22,CCOc1ccc(C(O)Cc2nc3ccccc3n2C)cc1 (configuration not stated),0.8
